From PubChem BioAssay come the findings set out here.

Each structure is given as a SMILES string. A number with no mark means an inactive call.

The assay is described as follows: E. coli acrAB mutant growth effects, primary screen, E. coli filamentation inducers, strain DRC39, OD650, 48 h (AID 1179).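 Also: screen aims at cell division blockers that make cells filament.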 Conditions: E. coli DRC39 delta-acrAB growth, higher = more signal, called active from +8 up or from −8 down.
Consider `CC=CC1=C(CO)[C@H](O)[C@H]2O[C@H]2[C@H]1O`, for which the z-score is -0.299.

With `COCCNC(=O)OCC1CCCC2(CC(OC(=O)NCCc3ccc(F)cc3)CC(CCC(=O)N[C@@H](C)C(=O)OC)O2)O1` (stereo partly specified), the z-score is 1.16.

Consider `CC(C)[C@H](NC(=O)OC(C)(C)C)[C@@H](O)CC(=O)OC(C)(C)C`, for which the z-score is -0.998.

Regarding `CCc1cc2c(nc1CC)CCN(CCC(C)=NOC[C@@H](O)COCc1ccco1)C2`, the z-score is 0.389.

Regarding `CCOC(=O)[C@H](Cc1ccccc1)NC(=O)CCC1CC(OC(=O)NCc2ccc3c(c2)OCO3)CC2(CCCC(COC(=O)NCc3ccccc3)O2)O1` (stereo partly specified), the z-score was 1.22.

Take `C=CCOC(=O)[C@H]1[C@@H]2C(=O)O[C@@H](c3ccccc3)[C@@H](c3ccccc3)N2[C@@H](c2ccc(OCCOC(=O)[C@H]3C[C@H]4C(=O)N[C@@H](Cc5ccccc5)C(=O)N4[C@H]3c3ccc(O)cc3)cc2)[C@]12C(=O)Nc1ccccc12`: the z-score was 0.124.

Consider `C=CC[C@@H]1C=C[C@H](ON=C2c3cc(OC)ccc3O[C@H](c3cccc(OC)c3)[C@H]2O)[C@@H](CO)O1`, for which the z-score was 0.741.

Regarding `CC(C)(C)N1C(=O)[C@H]2[C@H]3[C@H](O)[C@H](O)CC(=NO[C@@H]4O[C@H](CO)[C@@H](O)[C@H](O)[C@H]4O)[C@@H]3CC[C@H]2C1=O`, the z-score was 0.441.

In the case of `CC(C)=NOCc1cccc(-c2cc(-c3ccccc3)no2)c1`, the z-score is -1.41.

For the compound `C[C@H]1CC[C@@H](C(=O)O)N[C@@H]1c1ccc(C#CCN(C)C)cc1`, the z-score was 0.15.

With `CO[C@H]1COC(=O)[C@H](C)NC(=O)[C@@H](C)COC(=O)CC=C[C@@H]1C`, the z-score was 1.3.

Turning to `COC(=O)CC=C[C@H](C)[C@H](CO)NS(=O)(=O)c1ccc(C)cc1`, the z-score is -0.6.

Consider `Cc1cc2c(nc1C)CCCN2CC(C)ON=C1[C@H]2CCn3c(=O)n(-c4ccccc4)c(=O)n3[C@H]2[C@H](O)[C@@H]2O[C@H]12` (stereo partly specified), for which the z-score was -1.98.

On to `CC(C)OC(=O)C=C1C[C@@H](c2ccc(C#N)cc2)O[C@@H](c2ccc(C#N)cc2)O1`, for which the z-score was -0.182.

As for `CO[C@H]1COC(=O)[C@H](C)COC(=O)CC=C[C@@H](C)[C@H](OC)COC(=O)CC=C[C@@H]1C`, the z-score was 0.804.

In the case of `CC(CCN1CCc2nc(-c3ccccc3)c(-c3ccccc3)cc2C1)=NO[C@@H](C)c1cn([C@H](CO)Cc2ccccc2)nn1`, the z-score was -0.147.

As for `COc1ccc([Si](C)(C)[C@@H]2[C@@H](CC(=O)N3CCC[C@H]3CO)O[C@]3(C(=O)N(Cc4cccc(N5CCC5=O)c4)c4ccccc43)[C@H]2C)cc1`, the z-score is 0.388.

Take `COc1ccccc1CN1C(=O)c2ccccc2[C@@H](C(=O)NCC(F)(F)F)[C@@H]1c1ccc(CO)cc1`: the z-score is 1.69.

In the case of `[N-]=[N+]=NCc1ccccc1[C@@H]1OC(c2ccc(OCCCO)cc2)=N[C@]1(Cc1ccccc1)C(=O)N1CCOCC1`, the z-score was 0.917.

Take `CC(C)(C)OC(=O)CC[C@]1(C(=O)NCc2ccccc2)N=C(c2ccc(OCCCO)cc2)O[C@H]1c1ccccc1`: the z-score was 0.03.

On to `CC1CC/C=C\[C@H]2OC34C=CCN(Cn5nnc6ccccc65)C(=O)[C@H]3N(CCO)C(=O)[C@@H]4C2C(=O)O1` (stereo partly specified), for which the z-score is -0.108.

With `CCOC(=O)CCN1C(=O)[C@H]2[C@H]3[C@H](O)C=CC(=O)[C@@H]3CC[C@H]2C1=O`, the z-score is -0.689.

For the compound `O=C1C[C@@H](O)[C@@H](O)[C@@H]2[C@@H]3C(=O)N(Cc4ccc5c(c4)OCO5)C(=O)[C@@H]3CC[C@@H]12`, the z-score was 0.0272.

Regarding `CCN1C(=O)[C@H]2[C@H]3[C@H](O)[C@H](O)CC(=NO[C@@H]4O[C@H](CO)[C@@H](O)[C@H](O)[C@H]4O)[C@@H]3CC[C@H]2C1=O`, the z-score was 0.117.

Regarding `C#CCCCON=C1C[C@@H](O)[C@@H](O)[C@@H]2[C@@H]3C(=O)N(Cc4ccccc4)C(=O)[C@@H]3CC[C@H]12`, the z-score is -0.923.

In the case of `C[C@@H](c1ccccc1)N1C(=O)[C@H]2[C@H]3[C@H](O)[C@H](O)CC(=NNC(=O)OCc4ccccc4)[C@H]3CC[C@H]2C1=O`, the z-score is -0.462.

On to `COC(=O)[C@H](C)NC(=O)CCC1CC(OC(=O)NCc2cccc3ccccc23)CC2(CCCC(COC(=O)NCCc3ccc(Cl)cc3)O2)O1` (stereo partly specified), for which the z-score was 0.687.

Regarding `CCc1cc2c(nc1CC)CCN(CCC(C)=NOC(C)CN1CCCc3nc(C)c(C)cc31)C2` (stereo unspecified), the z-score is -1.71.

For `COC(=O)[C@@]1(Cc2ccc(OC)cc2)[C@H]2c3cc(C(=O)N4CCCC4)n(Cc4cc(F)c(F)c(F)c4)c3C[C@H]2CN1C(=O)c1ccccc1`, the z-score is -0.254.

As to `CN1C(=O)C2C=CC(C(O)c3ccc(Br)cc3)N(N(c3ccccc3)c3ccccc3)C2C1=O` (stereo unspecified), the z-score is -0.283.

Consider `CCOC(=O)NN=C1C[C@@H](O)[C@@H](O)[C@@H]2[C@@H]3C(=O)N(CC)C(=O)[C@@H]3CC[C@@H]12`, for which the z-score is -0.325.

On to `O=C(CS)NCCCCCNC(=O)[C@@H]1C[C@@H]2C(=O)N[C@@H](Cc3ccccc3)C(=O)N2[C@@H]1c1ccc(O)cc1`, for which the z-score is 0.904.

As to `C=CC[C@]1(C(=O)NCc2ccccc2)N=C(c2ccc(OCCCO)cc2)O[C@H]1c1ccccc1`, the z-score is -0.126.

Take `O=C1[C@H]2[C@H]3[C@H](O)[C@H](O)CC(=NOCc4ccccc4)[C@H]3CC[C@H]2C(=O)N1c1cccc(Oc2ccccc2)c1`: the z-score was -0.482.

`COC(=O)CC=C[C@@H](C)[C@H](OC)c1ccccc1Br`: the z-score was -0.129.

`CCN1C(=O)[C@H]2[C@H]3[C@H](O)C=CC(=O)[C@@H]3CC[C@H]2C1=O`: the z-score is 0.205.
